Results from PubChem BioAssay (EPA / NIEHS).
“And” between values parts separate entries of the source, which are not always exact repeats. Equal values may be shown once. Records with an inconclusive call do not appear. The source made the active and inactive calls. How the source made its calls, unless noted: active means hit-call score of the fitted dose curve at least 0.9, where 1 is the maximum; inconclusive means response in the unintended direction; inactive means score below 0.9.

test system: not listed separately; assay: CCTE_Harrill_HTTr_Apoptosis_DMEM_12hr: (Pilot) CCTE's 12-hour Apoptosis Assessment for the High-Throughput Transcriptomics (HTTr) Platform, in MCF-7 cells cultured in DMEM + 10% fetal bovine serum, Harrill Lab (AID 2283982; active means hit-call score of the fitted dose curve at least 0.9, where 1 is the maximum; inactive means score below 0.9)
Method in brief: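 Caspase-3/7 activity was measured by high-content imaging (CellEvent Caspase 3/7 Green) after a 12-hour exposure of MCF-7 cells grown in DMEM with 10% FBS. Eight-point concentration series, fitted bidirectionally against vehicle.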

SMILES | AC50 | outcome
CC(C)CCCCCCc1ccc(O)cc1 | 63.2 µM (active) | 
S=C([S-])NCCNC(=S)[S-].[Mn+2] |  | inactive
C[C@]12CC[C@@H]3c4ccc(O)cc4C[C@@H](CCCCCCCCCS(=O)CCCC(F)(F)C(F)(F)F)[C@H]3[C@@H]1CC[C@@H]2O (stereo partly drawn) |  | inactive
CC(C)(c1ccc(O)cc1)c1ccc(O)cc1 |  | inactive
C=CCOC(Cn1ccnc1)c1ccc(Cl)cc1Cl (stereo not drawn) |  | inactive
N[C@@H](Cc1cc(I)c(Oc2ccc(O)c(I)c2)c(I)c1)C(=O)O |  | inactive
Cc1nn(C)c(Oc2ccccc2)c1C=NOCc1ccc(C(=O)OC(C)(C)C)cc1 |  | inactive

test system: not listed separately; assay: CCTE_Harrill_HTTr_Apoptosis_DMEM_24hr: (Pilot) CCTE's 24-hour Apoptosis Assessment for the High-Throughput Transcriptomics (HTTr) Platform, in MCF-7 cells cultured in DMEM + 10% fetal bovine serum, Harrill Lab (AID 2283983; active means hit-call score of the fitted dose curve at least 0.9, where 1 is the maximum; inactive means score below 0.9)
Description: This is a cell-based assay that evaluates apoptosis using high content imaging to evaluate activation of caspase-3/7 using the CellEvent Caspase 3/7 Green detection reagent in 384-well format.One of seven assay components measured from the CCTE_Harrill_HTTr_Apoptosis assay. This was part of a pilot experiment. This is a cell-based assay that evaluates apoptosis in MCF-7 cells cultured in DMEM + 10% fetal bovine serum. High content imaging is used to evaluate activation of caspase-3/7 using the CellEvent Caspase 3/7 Green detection reagent. Measurements are taken at 24 hours after chemical dosing in 384-well format.The assay component endpoint CCTE_Harrill_HTTr_Apoptosis_DMEM_24hr was analyzed with bidirectional fitting relation to DMSO as the negative control and baseline of activity. Using a type of viability reporter, gain-of-signal activity can be used to evaluate activation of caspase-3/7 using the CellEvent Caspase 3/7 Green detection reagent to understand changes in apoptosis. To generalize the intended target to other relatable targets, this assay endpoint is annotated to cell cycle, where the subfamily is apoptosis.
Chemicals were tested in MCF7 cells in an eight point dilution series with a twenty-four hour exposure duration.

SMILES | AC50 | outcome
CC(C)CCCCCCc1ccc(O)cc1 | 77.5 µM (active) | 
S=C([S-])NCCNC(=S)[S-].[Mn+2] |  | inactive
C[C@]12CC[C@@H]3c4ccc(O)cc4C[C@@H](CCCCCCCCCS(=O)CCCC(F)(F)C(F)(F)F)[C@H]3[C@@H]1CC[C@@H]2O (stereo partly drawn) |  | inactive
CC(C)(c1ccc(O)cc1)c1ccc(O)cc1 |  | inactive
C=CCOC(Cn1ccnc1)c1ccc(Cl)cc1Cl (stereo not drawn) |  | inactive
N[C@@H](Cc1cc(I)c(Oc2ccc(O)c(I)c2)c(I)c1)C(=O)O |  | inactive
Cc1nn(C)c(Oc2ccccc2)c1C=NOCc1ccc(C(=O)OC(C)(C)C)cc1 |  | inactive

test system: not listed separately; assay: CCTE_Harrill_HTTr_Apoptosis_PRF_DMEM_6hr: (Pilot) CCTE's 6-hour Apoptosis Assessment for the High-Throughput Transcriptomics (HTTr) Platform, in MCF-7 cells cultured phenol red-free DMEM + 10% charcoal-stripped fetal bovine serum, Harrill Lab (AID 2283984; active means hit-call score of the fitted dose curve at least 0.9, where 1 is the maximum; inactive means score below 0.9)
Method in brief: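 Caspase-3/7 activity (CellEvent Green) read by high-content imaging 6 h after dosing, eight concentrations. Cells: MCF-7, phenol red-free DMEM with 10% charcoal-stripped serum. Curves fit both directions against DMSO.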

SMILES | outcome
CC(C)CCCCCCc1ccc(O)cc1 | inactive
S=C([S-])NCCNC(=S)[S-].[Mn+2] | inactive
C[C@]12CC[C@@H]3c4ccc(O)cc4C[C@@H](CCCCCCCCCS(=O)CCCC(F)(F)C(F)(F)F)[C@H]3[C@@H]1CC[C@@H]2O (stereo partly drawn) | inactive
CC(C)(c1ccc(O)cc1)c1ccc(O)cc1 | inactive
C=CCOC(Cn1ccnc1)c1ccc(Cl)cc1Cl (stereo not drawn) | inactive
N[C@@H](Cc1cc(I)c(Oc2ccc(O)c(I)c2)c(I)c1)C(=O)O | inactive
Cc1nn(C)c(Oc2ccccc2)c1C=NOCc1ccc(C(=O)OC(C)(C)C)cc1 | inactive

test system: not listed separately; assay: CCTE_Harrill_HTTr_Apoptosis_PRF_DMEM_24hr: (Pilot) CCTE's 24-hour Apoptosis Assessment for the High-Throughput Transcriptomics (HTTr) Platform, in MCF-7 cells cultured in phenol red-free DMEM + 10% charcoal-stripped fetal bovine serum, Harrill Lab (AID 2283986; active means hit-call score of the fitted dose curve at least 0.9, where 1 is the maximum; inactive means score below 0.9)
Method in brief: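 Eight concentrations tested for 24 h on MCF-7 grown in charcoal-stripped serum, phenol red-free DMEM. High content imaging of CellEvent Caspase 3/7 Green signal gives apoptosis read-out, fitted both ways relative to DMSO.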

SMILES | AC50 | outcome
CC(C)CCCCCCc1ccc(O)cc1 | 77.2 µM (active) | 
S=C([S-])NCCNC(=S)[S-].[Mn+2] |  | inactive
C[C@]12CC[C@@H]3c4ccc(O)cc4C[C@@H](CCCCCCCCCS(=O)CCCC(F)(F)C(F)(F)F)[C@H]3[C@@H]1CC[C@@H]2O (stereo partly drawn) |  | inactive
CC(C)(c1ccc(O)cc1)c1ccc(O)cc1 |  | inactive
C=CCOC(Cn1ccnc1)c1ccc(Cl)cc1Cl (stereo not drawn) |  | inactive
N[C@@H](Cc1cc(I)c(Oc2ccc(O)c(I)c2)c(I)c1)C(=O)O |  | inactive
Cc1nn(C)c(Oc2ccccc2)c1C=NOCc1ccc(C(=O)OC(C)(C)C)cc1 |  | inactive

test system: DIO1 (gene 1733); assay: CCTE_GLTED_hDIO1: CCTE's human Deiodinase 1 (DIO1) Inhibition Assay, Great Lakes Toxicology and Ecology Division (GLTED) Lab (AID 2283987);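 further: isolated human DIO1 enzyme in a cell-free setup rather than cells; enzyme activity read as free iodide liberated from substrate via Sandell-Kolthoff colorimetry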
Method in brief: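 Cell-free hDIO1 assay, triplicate plates. Absorbance of the Sandell-Kolthoff reaction reports enzyme-liberated iodide; iodinated chemicals or nitrite, iron and thiocyanate may interfere.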

SMILES | AC50
CC(C)CCCCCCc1ccc(O)cc1 | 49.4 µM (active)
S=C([S-])NCCNC(=S)[S-].[Mn+2] | 35.7 µM (active)
S=C(S)NCCNC(=S)S.[Mn+2].[S-]C([S-])=NCCN=C([S-])[S-].[Zn+2] | 29.5 µM (active) and 50 µM (active)

target: Nucleoli Translocation, AR (gene 367) (UniProt P10275); assay: UPITT_HCI_U2OS_AR_TIF2_Nucleoli_Antagonist: University of Pittsburgh U2OS Androgen Receptor-Transcriptional Intermediary Factor 2 (AR-TIF2) Antagonism High Content Imaging Assay for Nucleoli Translocation (AID 2283997)
Sequence (P10275 whole entry, looked up): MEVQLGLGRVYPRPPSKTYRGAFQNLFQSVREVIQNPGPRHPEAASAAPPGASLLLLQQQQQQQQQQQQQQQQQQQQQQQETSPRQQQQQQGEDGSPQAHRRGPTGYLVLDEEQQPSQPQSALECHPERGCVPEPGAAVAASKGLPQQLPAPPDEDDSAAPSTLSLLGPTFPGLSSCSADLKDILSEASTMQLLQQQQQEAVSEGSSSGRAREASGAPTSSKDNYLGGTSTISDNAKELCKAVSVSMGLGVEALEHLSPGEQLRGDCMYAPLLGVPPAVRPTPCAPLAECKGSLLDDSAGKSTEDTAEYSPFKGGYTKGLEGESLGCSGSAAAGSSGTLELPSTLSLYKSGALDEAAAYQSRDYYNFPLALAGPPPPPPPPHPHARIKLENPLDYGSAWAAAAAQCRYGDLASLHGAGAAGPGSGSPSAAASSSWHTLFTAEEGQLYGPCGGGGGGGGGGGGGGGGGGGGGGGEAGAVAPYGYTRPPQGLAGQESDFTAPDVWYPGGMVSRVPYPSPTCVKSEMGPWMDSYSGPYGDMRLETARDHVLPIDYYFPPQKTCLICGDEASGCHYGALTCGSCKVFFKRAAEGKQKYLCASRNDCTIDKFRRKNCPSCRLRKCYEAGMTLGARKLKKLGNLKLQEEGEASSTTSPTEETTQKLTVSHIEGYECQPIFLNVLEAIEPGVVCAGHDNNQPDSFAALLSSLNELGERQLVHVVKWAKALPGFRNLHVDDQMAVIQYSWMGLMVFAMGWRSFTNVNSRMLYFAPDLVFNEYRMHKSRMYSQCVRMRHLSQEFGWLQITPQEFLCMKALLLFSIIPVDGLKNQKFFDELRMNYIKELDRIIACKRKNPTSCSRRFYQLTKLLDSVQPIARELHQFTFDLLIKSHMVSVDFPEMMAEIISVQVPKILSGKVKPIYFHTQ
Method in brief: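 An antagonist-mode imaging screen: engineered U2OS (AR-RFP, TIF2-GFP) exposed to 20 uM compound, 0.2% DMSO. Activity reflects nucleolar red fluorescence change relative to DHT baseline.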

SMILES | AC50 | outcome
N#CSCSc1nc2ccccc2s1 | 9.92 µM (active) | 
CC1(C)C(C=C(Cl)Cl)C1C(=O)OCc1cccc(Oc2ccccc2)c1 (stereo not drawn) |  | inactive
C[C@]12CC[C@@H]3c4ccc(O)cc4C[C@@H](CCCCCCCCCS(=O)CCCC(F)(F)C(F)(F)F)[C@H]3[C@@H]1CC[C@@H]2O (stereo partly drawn) |  | inactive
CCSC(=O)N(CC(C)C)CC(C)C |  | inactive
O=C(c1ccc(O)cc1O)c1ccc(O)cc1O | 10.1 µM (active) | 
O=C(O)C1(C(=O)Nc2ccc(Cl)cc2Cl)CC1 |  | inactive
CC(=O)S[C@@H]1CC2=CC(=O)CC[C@]2(C)[C@H]2CC[C@@]3(C)[C@@H](CC[C@@]34CCC(=O)O4)[C@H]12 |  | inactive
c1ccc2[nH]c(-c3cscn3)nc2c1 |  | inactive
CN(C)C(=O)Nc1ccc(Cl)c(Cl)c1 |  | inactive
CSC(=O)c1cccc2nnsc12 | 50 µM (active) | 
O=C(c1ccccc1)C1CCCCC1 |  | inactive
CC(C)(c1ccc(O)cc1)c1ccc(O)cc1 | 12.9 µM (active) | 
CCCOC(=O)c1ccc(C(=O)OCCC)nc1 |  | inactive
CCCCOCCOCCOCc1cc2c(cc1CCC)OCO2 |  | inactive
CCCN(CCC)C(=O)SCC |  | inactive
Cc1nn(C)c(Oc2ccccc2)c1C=NOCc1ccc(C(=O)OC(C)(C)C)cc1 |  | inactive
COC(=O)CSc1cc(N=c2sc(=O)n3n2CCCC3)c(F)cc1Cl |  | inactive
CCOC(=O)C(C)Oc1ccc(Oc2nc3ccc(Cl)cc3o2)cc1 (stereo not drawn) |  | inactive

target: Ratio of Nucleoli Translocation and Cytoplasm, AR (gene 367) (UniProt P10275); assay: UPITT_HCI_U2OS_AR_TIF2_Nucleoli_Cytoplasm_Ratio_Antagonist: University of Pittsburgh U2OS Androgen Receptor-Transcriptional Intermediary Factor 2 (AR-TIF2) Antagonism High Content Imaging Assay for Ratio of Nucleoli Translocation and Cytoplasm (AID 2283999);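 further: antagonists lower the DHT-driven ratio of nucleolar to cytoplasmic red signal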
Sequence (P10275 whole entry, looked up): as above
Method in brief: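 High-content imaging of red fluorescence ratio, nucleoli versus cytoplasm, in U2OS expressing AR-RFP and TIF2-GFP, fitted relative to DHT. Compounds tested once at 20 uM final, then 0.195 to 50 uM final in serial dilution.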

SMILES | AC50 | outcome
N#CSCSc1nc2ccccc2s1 | 32.4 µM (active) | 
CC1(C)C(C=C(Cl)Cl)C1C(=O)OCc1cccc(Oc2ccccc2)c1 (stereo not drawn) |  | inactive
CCSC(=O)N(CC(C)C)CC(C)C |  | inactive
O=C(c1ccc(O)cc1O)c1ccc(O)cc1O | 2.35 µM (active) | 
CC(=O)S[C@@H]1CC2=CC(=O)CC[C@]2(C)[C@H]2CC[C@@]3(C)[C@@H](CC[C@@]34CCC(=O)O4)[C@H]12 |  | inactive
CN(C)C(=O)Nc1ccc(Cl)c(Cl)c1 |  | inactive
CSC(=O)c1cccc2nnsc12 |  | inactive
O=C(c1ccccc1)C1CCCCC1 |  | inactive
CC(C)(c1ccc(O)cc1)c1ccc(O)cc1 |  | inactive
CCCOC(=O)c1ccc(C(=O)OCCC)nc1 |  | inactive
CCCCOCCOCCOCc1cc2c(cc1CCC)OCO2 |  | inactive
Cc1nn(C)c(Oc2ccccc2)c1C=NOCc1ccc(C(=O)OC(C)(C)C)cc1 |  | inactive
COC(=O)CSc1cc(N=c2sc(=O)n3n2CCCC3)c(F)cc1Cl |  | inactive
CCOC(=O)C(C)Oc1ccc(Oc2nc3ccc(Cl)cc3o2)cc1 (stereo not drawn) |  | inactive
